Potency and outcome data for seven compounds are collected here from PubChem BioAssay (Tox21).

Test [1] can be described thus: qHTS assay for small molecules that induce genotoxicity in human embryonic kidney cells expressing luciferase-tagged ATAD5 (AID 651632). Also: nearly all actives have a fitted effect of over 15% in size. Also: potency is read from the fitted curve at half-maximal effect. In outline:
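A rise in luciferase signal from ATAD5-tagged HEK293T cells marks genetic stress. Cells were exposed to compounds for 16 hr at 37C, 5% CO2, then luciferase was quantified after a 30 min room-temperature incubation with Amplite.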
Background: Quantitative high-throughput screening tests each substance at several concentrations.

The nature of test [2]: qHTS assay for small molecules that induce genotoxicity in human embryonic kidney cells expressing luciferase-tagged ATAD5 - cell viability (AID 651634; calls by dose curve; also: nearly all actives have a fitted effect of over 25% in size). In a few lines:
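Cytotoxicity counter-readout: after 15.5 hr compound treatment at 37C, live-cell protease activity in ATAD5-luciferase HEK293T cells measured by CellTiter-Fluor fluorescence, 30 min development at 37C.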

Test [3] can be described thus: qHTS assay to test for compound auto fluorescence at 590 nm (red) in HepG2 cells (AID 720674). In outline:
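1 hr compound incubation on HepG2 cells, 37 C, 5% CO2; plate read ex 540 nm / em 590 nm; intensities reported as Rose Bengal sodium equivalents.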

Test [4] is described as follows: qHTS assay to test for compound auto fluorescence at 535 nm (green) in HepG2 cells (AID 720675).
Test [5] is described as follows: qHTS assay to test for compound auto fluorescence at 460 nm (blue) in HEK293 cells (AID 720678). In a few lines: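 HEK293 cells (2,000 per well, medium with 10% dialyzed FBS) attached for 4-5 hr at 37C, then received compound and stood overnight at 37C, 5% CO2. Blue fluorescence was read at Ex/Em 405/460 nm and expressed relative to triamterene.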
Test [6] is described as follows: qHTS assay to test for compound auto fluorescence at 590 nm (red) in HEK293 cells (AID 720679). In outline:
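HEK293 cells (2,000/well, medium with 10% dialyzed FBS) attached for 4-5 hr at 37C, received 23 nL compound and were incubated overnight at 37C, 5% CO2. Red fluorescence was then read at 540/590nm Ex/Em, referenced to Rose Bengal sodium.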

Test [7] is described as follows: qHTS assay to test for compound auto fluorescence at 535 nm (green) in HEK293 cells (AID 720680).
Test [8] is described as follows: qHTS assay to test for compound auto fluorescence at 460 nm (blue) in HEK293 cell free culture (AID 720681). In outline: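 Blue fluorescence (Ex 405/Em 460 nm, triamterene-equivalent) was read immediately after pin transfer of compound or DMSO into medium (DMEM, 10% FBS) without cells.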
Test [9] is described as follows: qHTS assay to test for compound auto fluorescence at 535 nm (green) in HEK293 cell free culture (AID 720682). In a few lines: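 Using fluorescein as calibrant, autofluorescence was quantified at 485/535 nm in cell-free DMEM containing 10% FBS after pintool addition of compound or vehicle.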
Test [10] is described as follows: qHTS assay to test for compound auto fluorescence at 590 nm (red) in HEK293 cell free culture (AID 720683). In a few lines: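 Red-channel autofluorescence of compounds in culture medium (DMEM, 10% FBS), no cells, measured at 540/590 nm. Rose Bengal sodium is the reference fluorophore for equivalence.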
Test [11] is described as follows: qHTS assay to test for compound auto fluorescence at 590 nm (red) in HepG2 cell free culture (AID 720684). In a few lines: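 Cell-free; medium MEM + 10% FBS; compound or DMSO added by pintool; read Ex 540/Em 590 nm; Rose Bengal sodium as red reference fluorophore.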
Test [12] in a line: qHTS assay to test for compound auto fluorescence at 460 nm (blue) in HepG2 cell free culture (AID 720685). In a few lines: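 Cell-free plates of MEM plus 10% FBS received 23 nL compound or DMSO vehicle; blue-channel (405/460 nm) intensity scored against triamterene as reference fluorophore.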
Test [13] in a line: qHTS assay to test for compound auto fluorescence at 535 nm (green) in HepG2 cell free culture (AID 720686).
The nature of test [14]: qHTS assay to test for compound auto fluorescence at 460 nm (blue) in HepG2 cells (AID 720687). In outline: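 Blue-channel autofluorescence (Ex/Em 405/460 nm, triamterene-equivalent) was measured after 1 hr compound exposure at 37 C, 5% CO2. Cells were HepG2, plated overnight at 37 C in MEM plus 10% FBS.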
The nature of test [15]: qHTS assay for small molecule agonists of the p53 signaling pathway - cell viability (AID 651633; calls by dose curve;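 also: p53RE-bla HCT reporter cells with a stable beta-lactamase p53 reporter; series mostly up to about 83 µM; nearly all actives have a fitted effect of over 30% in size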). In a few lines: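 Viability counter-read: CellTiter-Glo luminescence (30 min, room temperature) in the same p53RE-bla plates. These plates had been exposed to compounds for 16 h at 37 C.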
The nature of test [16]: qHTS assay for small molecule disruptors of the mitochondrial membrane potential - cell viability (AID 720634; calls by dose curve; also: nearly all actives have a fitted effect of over 20% in size; also: potency is read from the fitted curve at half-maximal effect). In a few lines:
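Cytotoxicity was quantified from ATP content by CellTiter-Glo luminescence in the same wells as the MMP dye read-out. HepG2 (2,000 cells/well) were plated overnight and exposed to compounds for 1 hr at 37 C.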

Test [17] in a line: qHTS assay for small molecule disruptors of the mitochondrial membrane potential (AID 720635). Also: potency is read from the fitted curve at half-maximal effect. In outline: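 Mitochondrial membrane potential tracked with Mito-MPS dye, red aggregates (ex 540/em 590 nm) against green monomers (ex 490/em 535 nm). Compound treatment 1 hr at 37C, dye 30 min in HepG2.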
The target of test [18] is Glucocorticoid receptor (Homo sapiens) (UniProt P04150). The experiment in a line: qHTS assay to identify small molecule agonists of the glucocorticoid receptor (GR) signaling pathway (AID 720691; active = well fitted activation curve with a large enough effect in the signal ratio in the repeat runs, not every such curve was filed as active; the % refers to the signal ratio). In a few lines: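 Agonist-mode qHTS in HeLa cells stably expressing a glucocorticoid-response-element beta-lactamase reporter. Fluorescence intensity read with FRET substrate (2 h, room temperature) after 18 h compound treatment at 37 C.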

Test [19] shares this target. The experiment in a line: qHTS assay to identify small molecule antagonists of the glucocorticoid receptor (GR) signaling pathway (AID 720692; active = well fitted inhibition curve with a large enough effect in the signal ratio in the repeat runs, not every such curve was filed as active; the % refers to the signal ratio). In outline: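 Inhibition of dexamethasone-driven (5 nM final) beta-lactamase expression was measured in GRE-reporter HeLa cells over 18 h at 37C. Fluorescence was read after 2 h with the B/G FRET substrate at room temperature.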

Where “and” joins values, the source holds several entries; their conditions need not be identical. Equal values may be shown once. Inconclusive results are not listed. Calls of active or inactive are those of the source. Unless noted, calls follow the shape of the dose curve; as a rule, active = well fitted curve in the direction sought with a large enough effect in the repeat runs; inconclusive = weak or mixed curves; inactive = no such curve, though single readings can be large; an effect the other way counts as inactive or inconclusive.

Sequence of Glucocorticoid receptor (Homo sapiens) (P04150 whole entry, looked up): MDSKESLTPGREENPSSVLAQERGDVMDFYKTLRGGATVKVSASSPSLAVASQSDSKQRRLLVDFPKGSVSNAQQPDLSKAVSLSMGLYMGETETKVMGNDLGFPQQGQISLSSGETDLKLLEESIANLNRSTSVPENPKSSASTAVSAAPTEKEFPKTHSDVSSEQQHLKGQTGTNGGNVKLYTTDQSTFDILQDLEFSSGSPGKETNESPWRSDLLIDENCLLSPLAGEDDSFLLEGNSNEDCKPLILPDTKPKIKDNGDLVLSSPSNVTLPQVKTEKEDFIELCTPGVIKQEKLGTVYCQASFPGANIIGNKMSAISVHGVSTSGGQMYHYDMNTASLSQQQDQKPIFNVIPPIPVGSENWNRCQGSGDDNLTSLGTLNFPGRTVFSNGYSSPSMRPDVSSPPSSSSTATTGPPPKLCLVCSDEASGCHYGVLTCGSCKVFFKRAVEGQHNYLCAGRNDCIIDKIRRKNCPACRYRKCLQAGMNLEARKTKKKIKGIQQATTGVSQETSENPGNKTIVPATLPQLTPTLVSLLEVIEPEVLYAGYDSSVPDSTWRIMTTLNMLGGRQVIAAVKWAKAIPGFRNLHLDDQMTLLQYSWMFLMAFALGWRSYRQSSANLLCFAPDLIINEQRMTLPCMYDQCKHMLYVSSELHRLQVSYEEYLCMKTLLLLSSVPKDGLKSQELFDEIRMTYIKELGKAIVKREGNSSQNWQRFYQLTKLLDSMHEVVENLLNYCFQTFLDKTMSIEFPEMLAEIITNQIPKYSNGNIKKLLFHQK

`Clc1ccccc1-c1nnc(-c2ccccc2Cl)nn1`: in [1], the Potency was 30.4 µM (active). Moreover, the Potency result in [2], in [5], in [8], in [12] and in [14] was “inactive” in each case. In addition, the outcome in [3], in test [4], in test [6], in test [7], in [9] and in [10] was inactive. The compound was called inactive in test [11] and in [13].
For the compound `CSc1nc(NC(C)C)nc(NC(C)C)n1`, the Potency entry in [1], in [15], in test [2], in [16], in test [5] and in test [8] was “inactive” in each case. The Potency result in test [12] and in test [14] was “inactive” each time. Also, the compound was called inactive in [3], in [4], in test [6], in test [7], in test [9] and in test [10]. Also, the result in test [11] and in test [13] was inactive.
Regarding `CC(C)=CC1C(C(=O)OCc2cccc(Oc3ccccc3)c2)C1(C)C` (configuration not stated), the Potency entry in test [1], in test [15], in [2], in test [16], in test [17] and in [5] was “inactive” in each case. Moreover, the Potency result in test [8], in test [12] and in test [14] was “inactive” each time. Further, the call in test [3], in test [4], in test [6], in test [7], in test [9] and in test [10] was inactive. The call in test [11], in test [13] and in test [18] was inactive.
With `CCC(=O)Nc1ccc(Cl)c(Cl)c1`, the Potency entry in test [15], in [2], in test [5], in test [8], in test [12] and in test [14] was “inactive” in each case. Also, the Potency is 54.5 µM (active) in test [16]; 31.3 µM (active) and 30.6 µM (active) in test [17]. Further, the compound was called inactive in test [3], in test [4], in [6], in test [7], in test [9] and in [10]. Further, the outcome in [11] and in test [13] was inactive.
As to `CC1CC(=O)O1` (configuration not stated), the Potency entry in test [15], in [2], in test [16], in test [17], in test [5] and in test [8] was “inactive” in each case. Moreover, the Potency result in [12], in test [14] and in test [19] was “inactive” throughout. Besides, the call in test [3], in test [4], in test [6], in [7], in test [9] and in test [10] was inactive. Also, the call in [11] and in [18] was inactive.
With `CC(C)=CC1C(C(=O)OCN2C(=O)C3=C(CCCC3)C2=O)C1(C)C` (configuration not stated), the Potency result in test [1], in test [15], in test [2], in test [5], in [8] and in test [12] was “inactive” each time. Further, in [14], the Potency result is “inactive”. In addition, the Potency in test [17] was 29.8 µM (active) and 54.5 µM (active). Moreover, the call in test [3], in test [4], in test [6], in test [7], in test [9] and in test [10] was inactive. Moreover, the compound was called inactive in [11], in [13] and in test [18].
For the compound `CCC1(c2ccc(N)cc2)CCC(=O)NC1=O` (configuration not stated), the Potency result in test [1], in test [15], in test [2], in test [16], in [17] and in test [5] was “inactive” each time. Also, the Potency result in test [8], in [12], in [14] and in test [19] was “inactive” throughout. In addition, the call in [3], in test [4], in test [6], in [7], in test [9] and in [10] was inactive. In addition, the compound was classed as inactive in [11], in [13] and in test [18].
